Results filed as inconclusive are left out. Activity calls are given as the source filed them. Unless noted, calls follow the shape of the dose curve; as a rule, active = well fitted curve in the direction sought with a large enough effect in the repeat runs; inconclusive = weak or mixed curves; inactive = no such curve, though single readings can be large; an effect the other way counts as inactive or inconclusive.
Columns and labels:
[1] = qHTS assay to identify small molecule antagonists of the estrogen related receptor (ERR) signaling pathway - cell viability counter screen (AID 1224818); also: series mostly up to about 46 µM
Procedure, shortened: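 ERR cells, 2,000 per well, compound added after 6 h and incubated 17.5 h at 37 C. Viability read by CellTiter-Fluor fluorescence after a further 30 min at 37 C.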

[2] = qHTS assay to identify small molecule antagonists of the estrogen related receptor (ERR) signaling pathway (AID 1224819;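 also: luminescence from an ERR-driven luciferase reporter measured with One-Glo reagent; series mostly up to about 46 µM; nearly all actives have a fitted effect of over 50% in size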)
Procedure, shortened: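 ERR reporter cell line (NTP) plated at 2,000 cells/well, settled 6 h at 37C/5% CO2, then exposed to LOPAC compounds for 18 h at 37C. One-Glo luciferase luminescence read after 30 min at room temperature.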

[3] = qHTS assay to identify small molecule agonists of the estrogen related receptor (ERR) signaling pathway (AID 1224820)
Procedure, shortened: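 Quantitative HTS of the LOPAC library used NTP ERR reporter cells treated 18 h at 37 C. Signal is luminescence after One-Glo addition and a 30 min room-temperature incubation.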

[4] = system: estrogen-related receptor alpha (ERRalpha) with PGC-1alpha coactivator, human; test: qHTS assay to identify small molecule antagonists of the estrogen related receptor signaling pathway with the pleiotropic PPARgamma coactivator (PGC) (AID 1224821; calls by dose curve;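 also: series mostly up to about 46 µM; lower luminescence signal means antagonism of PGC/ERR signalling; nearly all actives have a fitted effect of over 50% in size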)
Procedure, shortened: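 Quantitative HTS for antagonism: PGC/ERR cells received compounds after 6 h attachment and were incubated 18 h at 37 C, with luminescence (One-Glo) as the endpoint.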

[5] = qHTS assay to identify small molecule agonists of the estrogen related receptor signaling pathway with the pleiotropic PPARgamma coactivator (PGC) (AID 1224823)
Procedure, shortened: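 Cell-based luciferase assay in the NTP-supplied PGC/ERR line, 2,000 cells/well; 18 h compound exposure at 37 C, luminescence after One-Glo.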

[6] = qHTS assay to identify small molecule antagonists of the estrogen related receptor signaling pathway with the pleiotropic PPARgamma coactivator (PGC) cell viability counter screen (AID 1224822; also: series mostly up to about 46 µM)
Procedure, shortened: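 PGC/ERR cells rested 6 h, then compound-treated 17.5 h at 37 C. CellTiter-Fluor added for 30 min at 37 C, viability measured by fluorescence intensity.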

[7] = qHTS assay for small molecule agonists of the p53 signaling pathway (AID 651631; calls by dose curve; also: nearly all actives have a fitted effect of over 15% in size)
Procedure, shortened: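 Stably transfected HCT-116 cells (beta-lactamase behind p53 response elements) get compounds after a 5 h settling period; 16 h later at 37 °C, FRET substrate is loaded and fluorescence read after 2 h.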

[8] = qHTS assay for small molecules that induce genotoxicity in human embryonic kidney cells expressing luciferase-tagged ATAD5 (AID 651632); also: nearly all actives have a fitted effect of over 15% in size
Procedure, shortened: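 HEK293T cells carrying luciferase-tagged ATAD5 were given compound or DMSO vehicle and incubated 16 hr at 37C, 5% CO2. Luciferase activity was read after 30 min at room temperature with Amplite; a rise signals genotoxic stress.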

[9] = qHTS assay for small molecule agonists of the p53 signaling pathway - cell viability (AID 651633; calls by dose curve;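 also: p53RE-bla HCT reporter cells with a stable beta-lactamase p53 reporter; series mostly up to about 83 µM; nearly all actives have a fitted effect of over 30% in size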)
Procedure, shortened: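 p53RE-bla cells were treated with compound for 16 hours at 37 C. Cytotoxicity was then measured as CellTiter-Glo luminescence after 30 min at room temperature.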

[10] = qHTS assay for small molecules that induce genotoxicity in human embryonic kidney cells expressing luciferase-tagged ATAD5 - cell viability (AID 651634; calls by dose curve; also: nearly all actives have a fitted effect of over 25% in size)
Procedure, shortened: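 HEK293T cells carrying luciferase-tagged ATAD5, 2,000 cells/well, exposed to compound for 15.5 hr at 37C. Viability read as live-cell protease activity by CellTiter-Fluor fluorescence after 30 min at 37C.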

[11] = qHTS assay for small molecule disruptors of the mitochondrial membrane potential - cell viability (AID 720634; calls by dose curve;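 also: human HepG2 liver cancer cells; series mostly up to about 83 µM; nearly all actives have a fitted effect of over 20% in size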)
Procedure, shortened: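 HepG2 cells, 2,000 per well, attached overnight, then treated 1 hr at 37 C, 5% CO2. Viability read as ATP by CellTiter-Glo luminescence after 30 min at room temperature. Read in the same wells as the m-MPI membrane-potential dye assay.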

[12] = qHTS assay for small molecule disruptors of the mitochondrial membrane potential (AID 720635)
Procedure, shortened: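 HepG2 cells exposed to compound 1 hr at 37C, then Mito-MPS dye 30 min. Ratio read of aggregate (540/590 nm) versus monomer (490/535 nm) fluorescence.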

[13] = qHTS assay to test for compound auto fluorescence at 590 nm (red) in HepG2 cells (AID 720674)
Procedure, shortened: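 HepG2 cells, 2,000 per well in MEM with 10% FBS, attached overnight at 37 C, then got 23 nL compound or DMSO. After 1 hr at 37 C, 5% CO2, red fluorescence was read at 540/590 nm against Rose Bengal sodium as reference.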

[14] = qHTS assay to test for compound auto fluorescence at 460 nm (blue) in HEK293 cells (AID 720678)
Procedure, shortened: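 Measured: blue fluorescence (Ex 405/Em 460 nm) of compound-treated HEK293 cells, incubated overnight at 37C with 5% CO2 and scaled to triamterene equivalents.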

[15] = qHTS assay to test for compound auto fluorescence at 590 nm (red) in HEK293 cells (AID 720679)
Procedure, shortened: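 Using HEK293 cells at 2,000 per well, the screen added 23 nL of each compound after cell attachment and incubated overnight (37C, 5% CO2). The plate reader then captured red-label fluorescence, Ex/Em 540/590nm.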

[16] = qHTS assay to test for compound auto fluorescence at 535 nm (green) in HEK293 cells (AID 720680)
[17] = qHTS assay to test for compound auto fluorescence at 460 nm (blue) in HEK293 cell free culture (AID 720681)
Procedure, shortened: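 Compounds were added to cell-free DMEM with 10% FBS and fluorescence read directly. The blue channel used 405 nm excitation and 460 nm emission, with triamterene as the reference fluorophore.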

[18] = qHTS assay to test for compound auto fluorescence at 535 nm (green) in HEK293 cell free culture (AID 720682)
Procedure, shortened: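 Using fluorescein as calibrant, autofluorescence was quantified at 485/535 nm in cell-free DMEM containing 10% FBS after pintool addition of compound or vehicle.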

[19] = qHTS assay to test for compound auto fluorescence at 590 nm (red) in HepG2 cell free culture (AID 720684)
Procedure, shortened: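 Compounds are added to culture medium (MEM, 10% FBS) lacking cells, then fluorescence is read at excitation 540 nm, emission 590 nm, with Rose Bengal sodium as the equivalency standard.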

[20] = qHTS assay to test for compound auto fluorescence at 460 nm (blue) in HepG2 cell free culture (AID 720685)
Procedure, shortened: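 Compound (23 nL) or DMSO pinned into cell-free MEM with 10% FBS; blue fluorescence read at 405/460 nm excitation/emission, expressed as auto-fluorescence equivalency to triamterene.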

[21] = qHTS assay to test for compound auto fluorescence at 535 nm (green) in HepG2 cell free culture (AID 720686)
[22] = molecular target: Glucocorticoid receptor (Homo sapiens) (UniProt P04150); test: qHTS assay to identify small molecule agonists of the glucocorticoid receptor (GR) signaling pathway (AID 720691; active = well fitted activation curve with a large enough effect in the signal ratio in the repeat runs, not every such curve was filed as active; the % refers to the signal ratio)
Procedure, shortened: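 GR-bla HeLa cells carrying a GRE-driven beta-lactamase reporter, exposed to compounds for 18 h at 37 C. Reporter activation read as fluorescence after 2 h with LiveBLAzer B/G FRET substrate at room temperature.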

[23] = molecular target: Glucocorticoid receptor (Homo sapiens) (UniProt P04150); test: qHTS assay to identify small molecule antagonists of the glucocorticoid receptor (GR) signaling pathway (AID 720692; active = well fitted inhibition curve with a large enough effect in the signal ratio in the repeat runs, not every such curve was filed as active; the % refers to the signal ratio)
Procedure, shortened: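 GR-bla HeLa cells carrying a GRE-driven beta-lactamase reporter received compound after 4 h plating, then dexamethasone (5 nM final). After 18 h at 37C, the FRET substrate was loaded for 2 h at room temperature and fluorescence read.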

[24] = qHTS assay to identify small molecule antagonists of the glucocorticoid receptor (GR) signaling pathway - cell viability counter screen (AID 720693); also: nearly all actives have a fitted effect of over 55% in size
[25] = qHTS assay for identifying genotoxic compounds that show differential cytotoxicity against isogenic chicken DT40 cell lines with known DNA damage response pathways - Rad54/Ku70 mutant cell line (AID 743015); also: nearly all actives have a fitted effect of over 60% in size
[26] = qHTS assay to identify small molecule antagonists of the androgen receptor (AR) signaling pathway - cell viability counter screen (AID 743033; also: nearly all actives have a fitted effect of over 45% in size)
[27] = qHTS assay to identify small molecule antagonists of the androgen receptor (AR) signaling pathway using the MDA cell line - cell viability counter screen (AID 743041; also: nearly all actives have a fitted effect of over 45% in size)
Procedure, shortened: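 Same-well cytotoxicity was assessed by CellTiter-Fluor in MDA-kb2 AR-luc cells after 16 h of compound treatment under R1881 agonism.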

[28] = qHTS assay to identify small molecule antagonists of the thyroid receptor (TR) signaling pathway - cell viability counter screen (AID 743064); also: nearly all actives have a fitted effect of over 50% in size
Procedure, shortened: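 Counter screen for cytotoxicity: compound plus T3 (1 nM final) on GH3.TRE-Luc cells, 23.5 h at 37 °C, then fluorescence viability readout with CellTiter-Fluor.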

[29] = qHTS assay to identify small molecule antagonists of the thyroid receptor (TR) signaling pathway (AID 743065); also: series mostly up to about 70 µM; nearly all actives have a fitted effect of over 55% in size
Procedure, shortened: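 GH3.TRE-Luc rat pituitary cells (two TREs driving luciferase) were dosed with compound, then stimulated with 1 nM T3 (final) for 23.5 h at 37 C. ONE-Glo luminescence was the read-out, with CellTiter-Fluor fluorescence as the cytotoxicity counter-screen.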

[30] = system: thyroid hormone receptor (rat, GH3 cells); test: qHTS assay to identify small molecule agonists of the thyroid receptor (TR) signaling pathway (AID 743066; calls by dose curve)
[31] = molecular target: Estrogen receptor (Homo sapiens) (UniProt P03372); test: qHTS assay to identify small molecule antagonists of the estrogen receptor alpha (ER-alpha) signaling pathway (AID 743069; active = well fitted curve in the direction sought with a large enough effect in the signal ratio in the repeat runs, not every such curve was filed as active; the % refers to the signal ratio)
Procedure, shortened: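 Reporter cells (ER-alpha-bla, HEK293 background) are conditioned overnight in stripped-serum medium (2% charcoal-stripped FBS). Compound and 17beta-estradiol exposure runs 18 hr at 37C, 5% CO2.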

[32] = molecular target: Estrogen receptor (Homo sapiens) (UniProt P03372); test: qHTS assay to identify small molecule agonists of the estrogen receptor alpha (ER-alpha) signaling pathway (AID 743075; calls by dose curve;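 also: HEK293 GripTite cells with ER-alpha and UAS-driven beta-lactamase reporter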)
[33] = qHTS assay to identify small molecule antagonists of the estrogen receptor alpha (ER-alpha) signaling pathway using the BG1 cell line (AID 743080; calls by dose curve;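 also: BG1 cells stimulated with 17beta-estradiol alongside compound; series mostly up to about 70 µM; nearly all actives have a fitted effect of over 25% in size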)
Procedure, shortened: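 Quantitative HTS on the Tox21 10K library: BG1 cells with endogenous ER-alpha and ERE-luciferase reporter, 17beta-estradiol stimulation, 21.5 h compound exposure, luminescence endpoint with parallel fluorescence cytotoxicity counter-read.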

[34] = qHTS assay to identify small molecule antagonists of the estrogen receptor alpha (ER-alpha) signaling pathway using the BG1 cell line - cell viability counter screen (AID 743081);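 also: compound given together with 17beta-estradiol as the ER stimulus; series mostly up to about 70 µM; nearly all actives have a fitted effect of over 45% in size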
Aromatase (Homo sapiens) = Aromatase (Homo sapiens) (UniProt P11511); test: qHTS assay to identify aromatase inhibitors (AID 743083); also: series mostly up to about 70 µM; nearly all actives have a fitted effect of over 55% in size
[35] = qHTS assay to identify aromatase inhibitors - cell viability counter screen (AID 743084);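 also: cells stimulated with testosterone during compound exposure; nearly all actives have a fitted effect of over 55% in size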
[36] = molecular target: Aryl hydrocarbon receptor (Homo sapiens) (UniProt P35869); test: qHTS assay to identify small molecule that activate the aryl hydrocarbon receptor (AhR) signaling pathway (AID 743085);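 also: HG2L7.5c1 human HepG2 liver cells with stably integrated DRE-driven firefly reporter; series mostly up to about 70 µM; nearly all actives have a fitted effect of over 15% in size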
Procedure, shortened: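 Measured in HG2L7.5c1 cells: CellTiter-Fluor signal (30 min incubation, 37C) for viability, then luciferase luminescence (30 min, room temperature). Compound contact time was 24 h at 37C, following a 5 h pre-incubation.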

[37] = qHTS assay to identify small molecule that activate the aryl hydrocarbon receptor (AhR) signaling pathway - cell viability counter screen (AID 743086);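 also: HepG2 liver cells carrying the AhR DRE luciferase reporter; series mostly up to about 70 µM; nearly all actives have a fitted effect of over 45% in size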
Procedure, shortened: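 HepG2-AhR-luc (HG2L7.5c1) cells, 4000/well, treated 24 h at 37 C with compound; viability measured as CellTiter-Fluor fluorescence after 30 min in the same wells as the luciferase read.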

[38] = molecular target: Peroxisome proliferator-activated receptor gamma (Homo sapiens) (UniProt P37231); test: qHTS assay to identify small molecule agonists of the peroxisome proliferator-activated receptor gamma (PPARg) signaling pathway (AID 743094; active = well fitted activation curve with a large enough effect in the signal ratio in the repeat runs, not every such curve was filed as active; the % refers to the signal ratio)
Procedure, shortened: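 GeneBLAzer PPARg UAS-bla HEK293H cells were plated, rested 5 h, then exposed to compounds for 17 h at 37C. Beta-lactamase activity was read by LiveBLAzer B/G FRET substrate fluorescence after 1 h at room temperature.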

[39] = qHTS assay to identify small molecule phospholipidosis (PLD) inducers (AID 1259344; active = well fitted curve in the direction sought with a large enough effect; an effect the other way counts as inactive or inconclusive)
Procedure, shortened: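 Quantitative HTS in HepG2: compound plus LipidTOX Red dye for 24 h, paraformaldehyde fixation with Hoechst 33342, widefield high-content imaging; amiodarone as positive and DMSO as negative control.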

Measured: Potency

Sequence of Glucocorticoid receptor (Homo sapiens) (P04150 whole entry, looked up): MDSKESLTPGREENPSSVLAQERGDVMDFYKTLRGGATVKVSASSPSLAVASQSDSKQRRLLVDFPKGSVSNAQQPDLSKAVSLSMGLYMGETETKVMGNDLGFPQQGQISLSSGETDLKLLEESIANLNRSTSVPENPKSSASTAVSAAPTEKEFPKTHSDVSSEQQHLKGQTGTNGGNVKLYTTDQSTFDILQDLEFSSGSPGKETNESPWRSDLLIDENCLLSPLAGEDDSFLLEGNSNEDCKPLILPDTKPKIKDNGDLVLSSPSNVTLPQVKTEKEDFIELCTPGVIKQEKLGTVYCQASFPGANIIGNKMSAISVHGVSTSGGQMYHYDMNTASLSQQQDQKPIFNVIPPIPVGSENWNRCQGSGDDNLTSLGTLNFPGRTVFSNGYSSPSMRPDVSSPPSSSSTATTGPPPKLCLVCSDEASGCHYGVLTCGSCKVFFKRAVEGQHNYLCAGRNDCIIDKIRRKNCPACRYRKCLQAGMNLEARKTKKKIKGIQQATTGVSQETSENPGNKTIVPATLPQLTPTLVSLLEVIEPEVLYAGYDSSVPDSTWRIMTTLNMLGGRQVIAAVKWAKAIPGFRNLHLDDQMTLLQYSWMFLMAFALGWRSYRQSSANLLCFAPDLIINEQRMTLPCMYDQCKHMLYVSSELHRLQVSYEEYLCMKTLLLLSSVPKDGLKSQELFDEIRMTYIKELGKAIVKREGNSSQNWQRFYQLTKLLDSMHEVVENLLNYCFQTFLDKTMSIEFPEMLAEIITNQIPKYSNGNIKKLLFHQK
Sequence of Estrogen receptor (Homo sapiens) (P03372 whole entry, looked up): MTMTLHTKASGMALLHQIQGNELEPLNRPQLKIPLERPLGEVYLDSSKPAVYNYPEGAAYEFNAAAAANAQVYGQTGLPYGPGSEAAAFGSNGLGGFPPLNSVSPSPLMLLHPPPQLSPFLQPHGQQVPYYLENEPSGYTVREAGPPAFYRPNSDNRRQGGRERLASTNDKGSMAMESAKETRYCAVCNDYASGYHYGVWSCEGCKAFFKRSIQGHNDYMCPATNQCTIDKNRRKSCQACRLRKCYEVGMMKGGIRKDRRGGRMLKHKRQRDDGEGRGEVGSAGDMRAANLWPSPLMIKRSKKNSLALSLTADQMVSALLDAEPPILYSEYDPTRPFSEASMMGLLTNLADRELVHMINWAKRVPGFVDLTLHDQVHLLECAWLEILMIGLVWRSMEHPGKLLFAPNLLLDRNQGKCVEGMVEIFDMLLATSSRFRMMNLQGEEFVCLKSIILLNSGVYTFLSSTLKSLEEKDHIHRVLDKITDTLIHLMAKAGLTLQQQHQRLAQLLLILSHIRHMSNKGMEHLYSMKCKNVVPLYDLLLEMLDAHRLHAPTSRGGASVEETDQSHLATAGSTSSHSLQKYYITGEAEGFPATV
Sequence of Aryl hydrocarbon receptor (Homo sapiens) (P35869 whole entry, looked up): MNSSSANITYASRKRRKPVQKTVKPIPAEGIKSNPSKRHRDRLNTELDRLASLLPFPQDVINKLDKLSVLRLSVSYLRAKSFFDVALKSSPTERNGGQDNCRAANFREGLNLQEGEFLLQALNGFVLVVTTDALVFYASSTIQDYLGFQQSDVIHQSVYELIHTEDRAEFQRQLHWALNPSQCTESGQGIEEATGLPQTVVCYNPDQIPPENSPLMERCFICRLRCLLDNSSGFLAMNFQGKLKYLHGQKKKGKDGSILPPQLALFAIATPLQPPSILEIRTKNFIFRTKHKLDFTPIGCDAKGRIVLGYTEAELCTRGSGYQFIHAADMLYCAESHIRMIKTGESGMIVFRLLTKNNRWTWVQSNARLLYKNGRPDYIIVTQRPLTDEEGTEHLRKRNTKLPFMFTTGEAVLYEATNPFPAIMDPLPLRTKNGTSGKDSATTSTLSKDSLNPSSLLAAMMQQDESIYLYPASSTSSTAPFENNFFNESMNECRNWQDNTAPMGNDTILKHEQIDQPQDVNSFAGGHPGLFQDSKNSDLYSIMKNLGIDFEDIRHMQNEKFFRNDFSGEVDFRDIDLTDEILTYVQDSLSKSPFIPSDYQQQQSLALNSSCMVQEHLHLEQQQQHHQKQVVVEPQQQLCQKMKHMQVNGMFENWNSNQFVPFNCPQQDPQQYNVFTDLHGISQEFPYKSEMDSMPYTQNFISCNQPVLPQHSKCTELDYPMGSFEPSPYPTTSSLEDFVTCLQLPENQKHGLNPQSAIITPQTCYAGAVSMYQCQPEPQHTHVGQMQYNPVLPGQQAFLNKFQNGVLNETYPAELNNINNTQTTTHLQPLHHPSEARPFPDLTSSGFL
Sequence of Aromatase (Homo sapiens) (P11511 whole entry, looked up): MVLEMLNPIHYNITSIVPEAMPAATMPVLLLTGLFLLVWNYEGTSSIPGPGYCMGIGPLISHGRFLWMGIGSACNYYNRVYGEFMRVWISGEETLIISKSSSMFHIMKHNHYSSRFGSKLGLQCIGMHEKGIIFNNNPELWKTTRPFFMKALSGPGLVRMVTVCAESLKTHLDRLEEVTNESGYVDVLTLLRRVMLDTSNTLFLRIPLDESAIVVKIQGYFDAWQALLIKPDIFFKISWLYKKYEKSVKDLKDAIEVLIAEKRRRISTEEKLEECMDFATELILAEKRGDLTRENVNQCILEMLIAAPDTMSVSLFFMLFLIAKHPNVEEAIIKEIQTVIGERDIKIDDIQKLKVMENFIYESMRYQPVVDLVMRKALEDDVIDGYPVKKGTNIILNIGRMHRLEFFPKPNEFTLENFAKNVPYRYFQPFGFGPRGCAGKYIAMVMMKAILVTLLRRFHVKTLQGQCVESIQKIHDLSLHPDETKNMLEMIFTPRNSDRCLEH
Sequence of Peroxisome proliferator-activated receptor gamma (Homo sapiens) (P37231 whole entry, looked up): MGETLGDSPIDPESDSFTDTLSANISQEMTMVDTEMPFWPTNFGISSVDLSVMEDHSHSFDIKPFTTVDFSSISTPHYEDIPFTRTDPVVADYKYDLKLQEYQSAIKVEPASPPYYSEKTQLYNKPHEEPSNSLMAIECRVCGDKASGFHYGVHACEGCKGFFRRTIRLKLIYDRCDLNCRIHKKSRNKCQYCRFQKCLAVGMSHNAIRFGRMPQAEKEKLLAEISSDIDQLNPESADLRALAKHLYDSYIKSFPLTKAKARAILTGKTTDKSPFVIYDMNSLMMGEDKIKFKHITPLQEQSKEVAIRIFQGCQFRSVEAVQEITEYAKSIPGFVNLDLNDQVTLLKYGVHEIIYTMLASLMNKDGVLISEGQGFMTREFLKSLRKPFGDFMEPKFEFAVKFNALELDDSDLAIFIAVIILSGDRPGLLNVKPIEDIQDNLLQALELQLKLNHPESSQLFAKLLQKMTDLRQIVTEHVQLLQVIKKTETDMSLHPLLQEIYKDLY

c1ccc2sc(C3(N4CCCCC4)CCCCC3)cc2c1
inactive: [1] | [2] | [3] | [4] | [5]

CC(N)Cc1c[nH]c2ccc(OCc3cccs3)cc12 (configuration not stated)
inactive: [1] | [2] | [3] | [4] | [5]

NC(=O)c1cc(N2CC2)c([N+](=O)[O-])cc1[N+](=O)[O-]
inactive: [1] | [2] | [3] | [4] | [6] | [5]

NCCCP(=O)(O)O
inactive: [1] | [2] | [3] | [4] | [6] | [5]

CCCCc1ccc(C(=O)O)nc1
inactive: all assays above

— PubChem BioAssay (Tox21)
